Assay [1] deals with RAC-alpha serine/threonine-protein kinase (Homo sapiens) (UniProt P31749). The note with it: at 1 µM.
Assay [2] shares this target. The note with it: at 10 µM.
The target in assay [3] is Platelet-derived growth factor receptor alpha (Homo sapiens) (UniProt P16234). The following applies: at 10 µM.
The target of assay [4] is Platelet-derived growth factor receptor beta (Homo sapiens) (UniProt P09619). The note with it: at 1 µM.
Assay [5] shares this target. The following applies: at 10 µM.
Assay [6] deals with T1, 3-phosphoinositide-dependent protein kinase 1 (Homo sapiens) (UniProt O15530).
T1 sequence (whole entry): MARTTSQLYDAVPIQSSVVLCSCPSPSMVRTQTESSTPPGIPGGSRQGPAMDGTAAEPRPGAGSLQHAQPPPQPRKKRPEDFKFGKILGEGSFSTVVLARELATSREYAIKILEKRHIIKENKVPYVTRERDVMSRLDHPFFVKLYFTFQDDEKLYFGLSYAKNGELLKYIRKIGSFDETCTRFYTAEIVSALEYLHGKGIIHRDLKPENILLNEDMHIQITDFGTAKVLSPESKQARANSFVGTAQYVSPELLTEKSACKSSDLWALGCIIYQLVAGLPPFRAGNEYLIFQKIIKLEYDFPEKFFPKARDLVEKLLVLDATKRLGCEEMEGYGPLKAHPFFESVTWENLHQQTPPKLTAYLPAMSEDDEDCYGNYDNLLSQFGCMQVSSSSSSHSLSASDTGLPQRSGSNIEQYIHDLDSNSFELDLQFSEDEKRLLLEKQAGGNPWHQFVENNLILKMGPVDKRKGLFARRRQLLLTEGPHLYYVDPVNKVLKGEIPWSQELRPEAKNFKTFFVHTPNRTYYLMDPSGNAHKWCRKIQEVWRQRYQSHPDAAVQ
The following applies: at 1 µM.

Assay [7] addresses T1, 3-phosphoinositide-dependent protein kinase 1 (Homo sapiens). The note with it: at 10 µM.
In assay [8] the target is cAMP-dependent protein kinase catalytic subunit alpha (Homo sapiens) (UniProt P17612). The following applies: at 1 µM.
Assay [9] concerns the target RAC-gamma serine/threonine-protein kinase (Homo sapiens) (UniProt Q9Y243). The note with it: at 1 µM.
For assay [10] the target is unchanged. The following applies: at 10 µM.
Assay [11] addresses Protein kinase C alpha type (Homo sapiens) (UniProt P17252). The following applies: at 1 µM.
Assay [12] shares this target. The following applies: at 10 µM.
For assay [13], the target named is Protein kinase C beta type (Homo sapiens) (UniProt P05771). The following applies: at 1 µM.
Sequence of Protein kinase C beta type (Homo sapiens) (P05771 2-671 limits assumed): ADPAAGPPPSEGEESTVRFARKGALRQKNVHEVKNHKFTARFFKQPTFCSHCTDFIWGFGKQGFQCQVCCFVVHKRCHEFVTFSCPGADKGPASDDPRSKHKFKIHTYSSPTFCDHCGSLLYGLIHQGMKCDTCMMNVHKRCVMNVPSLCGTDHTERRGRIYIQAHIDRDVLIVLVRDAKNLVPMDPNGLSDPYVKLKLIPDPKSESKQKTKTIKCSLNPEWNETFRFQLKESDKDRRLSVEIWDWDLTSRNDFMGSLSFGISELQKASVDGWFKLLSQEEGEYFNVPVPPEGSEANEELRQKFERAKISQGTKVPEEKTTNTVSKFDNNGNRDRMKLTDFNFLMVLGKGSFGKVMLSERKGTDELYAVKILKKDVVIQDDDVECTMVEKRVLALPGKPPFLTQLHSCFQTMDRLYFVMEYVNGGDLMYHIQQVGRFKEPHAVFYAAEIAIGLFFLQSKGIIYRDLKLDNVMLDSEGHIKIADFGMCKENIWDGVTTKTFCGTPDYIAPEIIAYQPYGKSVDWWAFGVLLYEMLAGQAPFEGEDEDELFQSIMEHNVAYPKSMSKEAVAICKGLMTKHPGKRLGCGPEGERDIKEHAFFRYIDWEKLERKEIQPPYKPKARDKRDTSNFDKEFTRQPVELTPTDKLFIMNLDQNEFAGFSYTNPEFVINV
Assay [14] shares this target. The note with it: at 10 µM.
Assay [15] shares this target. The following applies: at 1 µM. This is another data set of the same source.
Assay [16] has the same target. The following applies: at 10 µM. The source holds these as a separate data set.
The target in assay [17] is Protein kinase C gamma type (Homo sapiens) (UniProt P05129). The note with it: at 1 µM.
For assay [18] the target is unchanged. The note with it: at 10 µM.
The target in assay [19] is Protein kinase C delta type (Homo sapiens) (UniProt Q05655). The following applies: at 1 µM.
For assay [20], the target named is cAMP-dependent protein kinase catalytic subunit alpha (Homo sapiens) (UniProt P17612). The following applies: at 10 µM.

One may read the residual activity as the signal under treatment as a percentage of the control signal.

Sequence of RAC-alpha serine/threonine-protein kinase (Homo sapiens) (P31749 whole entry): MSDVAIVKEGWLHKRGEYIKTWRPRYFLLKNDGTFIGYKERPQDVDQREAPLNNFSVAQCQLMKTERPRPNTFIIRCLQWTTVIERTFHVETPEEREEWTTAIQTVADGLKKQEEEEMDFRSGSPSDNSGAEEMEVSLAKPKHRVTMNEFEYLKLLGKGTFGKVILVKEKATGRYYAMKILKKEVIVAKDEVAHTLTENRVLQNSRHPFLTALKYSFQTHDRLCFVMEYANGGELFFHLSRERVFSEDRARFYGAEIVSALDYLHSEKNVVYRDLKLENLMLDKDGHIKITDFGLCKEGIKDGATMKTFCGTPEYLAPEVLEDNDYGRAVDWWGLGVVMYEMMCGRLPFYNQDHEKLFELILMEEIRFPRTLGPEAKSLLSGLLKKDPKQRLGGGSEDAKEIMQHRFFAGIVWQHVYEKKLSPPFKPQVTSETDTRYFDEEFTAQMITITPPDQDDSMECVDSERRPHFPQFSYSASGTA
Sequence of Platelet-derived growth factor receptor alpha (Homo sapiens) (P16234 whole entry): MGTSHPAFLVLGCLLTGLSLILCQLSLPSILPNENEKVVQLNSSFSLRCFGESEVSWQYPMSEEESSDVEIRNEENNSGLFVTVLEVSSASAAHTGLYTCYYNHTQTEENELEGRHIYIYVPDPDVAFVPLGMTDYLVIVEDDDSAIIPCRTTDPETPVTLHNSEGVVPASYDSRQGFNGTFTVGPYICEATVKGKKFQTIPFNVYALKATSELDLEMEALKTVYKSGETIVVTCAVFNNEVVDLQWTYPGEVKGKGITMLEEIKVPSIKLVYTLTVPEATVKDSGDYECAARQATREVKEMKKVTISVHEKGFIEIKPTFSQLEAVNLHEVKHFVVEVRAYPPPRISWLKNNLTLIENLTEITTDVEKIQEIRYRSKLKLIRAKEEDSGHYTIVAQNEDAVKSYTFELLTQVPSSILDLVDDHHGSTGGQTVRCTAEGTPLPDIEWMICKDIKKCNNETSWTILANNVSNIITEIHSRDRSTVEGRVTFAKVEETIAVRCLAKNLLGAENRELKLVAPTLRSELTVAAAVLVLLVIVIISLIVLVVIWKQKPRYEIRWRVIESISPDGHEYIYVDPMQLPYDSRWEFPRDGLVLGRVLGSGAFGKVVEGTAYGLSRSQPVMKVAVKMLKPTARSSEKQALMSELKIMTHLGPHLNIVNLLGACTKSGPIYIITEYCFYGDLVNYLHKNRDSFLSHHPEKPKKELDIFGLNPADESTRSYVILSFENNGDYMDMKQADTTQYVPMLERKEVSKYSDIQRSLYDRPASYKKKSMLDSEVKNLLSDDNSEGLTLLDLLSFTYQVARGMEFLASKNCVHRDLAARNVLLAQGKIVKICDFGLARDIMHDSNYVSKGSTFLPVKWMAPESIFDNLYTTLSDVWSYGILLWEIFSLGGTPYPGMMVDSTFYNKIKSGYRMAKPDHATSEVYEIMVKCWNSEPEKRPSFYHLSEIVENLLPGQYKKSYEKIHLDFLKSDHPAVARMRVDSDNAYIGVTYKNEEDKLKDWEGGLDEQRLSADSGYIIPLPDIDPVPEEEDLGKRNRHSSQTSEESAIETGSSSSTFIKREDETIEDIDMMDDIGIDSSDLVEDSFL
Sequence of Platelet-derived growth factor receptor beta (Homo sapiens) (P09619 whole entry): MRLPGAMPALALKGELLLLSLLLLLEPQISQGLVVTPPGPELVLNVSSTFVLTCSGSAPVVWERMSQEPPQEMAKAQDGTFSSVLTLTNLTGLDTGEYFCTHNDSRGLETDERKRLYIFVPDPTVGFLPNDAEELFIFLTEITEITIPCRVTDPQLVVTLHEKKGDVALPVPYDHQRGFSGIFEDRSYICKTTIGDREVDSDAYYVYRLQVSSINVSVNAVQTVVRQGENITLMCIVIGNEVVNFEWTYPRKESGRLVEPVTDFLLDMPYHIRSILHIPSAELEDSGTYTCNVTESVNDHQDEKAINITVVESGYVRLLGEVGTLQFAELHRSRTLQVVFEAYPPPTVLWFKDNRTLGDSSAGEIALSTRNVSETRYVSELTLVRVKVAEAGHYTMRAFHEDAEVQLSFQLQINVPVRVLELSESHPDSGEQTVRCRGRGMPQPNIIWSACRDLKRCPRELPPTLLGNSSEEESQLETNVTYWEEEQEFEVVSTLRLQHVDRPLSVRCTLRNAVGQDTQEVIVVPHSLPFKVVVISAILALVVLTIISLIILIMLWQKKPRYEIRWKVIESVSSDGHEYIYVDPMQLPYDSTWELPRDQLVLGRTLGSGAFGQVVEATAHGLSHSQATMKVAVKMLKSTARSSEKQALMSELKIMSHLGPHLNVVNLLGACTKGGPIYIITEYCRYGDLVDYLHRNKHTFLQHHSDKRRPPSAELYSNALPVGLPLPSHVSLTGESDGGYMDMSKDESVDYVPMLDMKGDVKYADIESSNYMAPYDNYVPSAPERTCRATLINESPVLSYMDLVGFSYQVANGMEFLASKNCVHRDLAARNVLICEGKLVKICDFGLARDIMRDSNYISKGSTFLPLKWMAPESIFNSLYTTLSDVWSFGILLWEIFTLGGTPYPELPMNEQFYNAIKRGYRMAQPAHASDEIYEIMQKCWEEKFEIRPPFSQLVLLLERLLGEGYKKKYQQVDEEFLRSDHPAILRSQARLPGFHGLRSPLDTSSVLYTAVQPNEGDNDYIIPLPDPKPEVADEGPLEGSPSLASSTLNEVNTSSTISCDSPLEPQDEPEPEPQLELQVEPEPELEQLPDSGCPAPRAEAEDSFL
Sequence of RAC-gamma serine/threonine-protein kinase (Homo sapiens) (Q9Y243 whole entry): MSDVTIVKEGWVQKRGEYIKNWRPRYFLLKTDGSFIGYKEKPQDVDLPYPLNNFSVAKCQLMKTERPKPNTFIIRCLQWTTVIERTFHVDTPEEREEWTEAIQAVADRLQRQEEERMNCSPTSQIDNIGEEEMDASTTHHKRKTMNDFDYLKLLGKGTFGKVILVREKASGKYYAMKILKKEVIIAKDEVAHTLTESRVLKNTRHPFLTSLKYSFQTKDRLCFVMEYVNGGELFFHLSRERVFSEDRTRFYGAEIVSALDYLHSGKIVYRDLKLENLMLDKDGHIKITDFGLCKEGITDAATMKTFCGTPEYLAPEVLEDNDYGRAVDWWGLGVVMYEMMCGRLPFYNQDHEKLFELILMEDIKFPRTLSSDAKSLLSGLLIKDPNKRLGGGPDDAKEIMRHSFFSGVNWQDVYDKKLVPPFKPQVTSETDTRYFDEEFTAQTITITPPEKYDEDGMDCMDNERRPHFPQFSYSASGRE

As to `CN(C)CCCn1cc(C2=C(c3c[nH]c4ccccc34)C(=O)NC2=O)c2ccccc21`, the residual activity in assay [1] was 103%; in assay [2], 104%.
As to `COc1cc2ncnc(Nc3ccc(OCc4ccccc4)cc3)c2cc1OC`, the residual activity in [3] was 57%; in [4], 106%; in [5], 89%; in [6], 119%; in assay [7], 114%; in assay [8] it was 88%. The residual activity amounted to 104% in assay [1]; 122% in [2]; 99% in assay [9]; 103% in [10]; 117% in assay [11]; 114% in assay [12]. In addition, the residual activity came out at 123% in assay [13]; 106% in assay [14]; 105% in assay [15]; 101% in assay [16]; 105% in [17]; 108% in assay [18]. Moreover, in [19], the residual activity is 104%.
`O=c1[nH]c2ccccc2n1C1CCN(Cc2ccc(-c3nc4cc5[nH]cnc5cc4nc3-c3ccccc3)cc2)CC1`: the residual activity in assay [3] was 101%; in assay [4] it was 108%; in [5] it was 96%; in assay [6], 113%; in assay [7] it was 120%; in assay [8] it was 97%. The residual activity in assay [20] turned out to be 145%; in [1], 98%; in assay [2] it was 90%; in assay [9], 118%; in assay [10] it was 69%; in assay [11] it was 104%. Moreover, the residual activity was found to be 104% in [12]; 102% in assay [13]; 93% in assay [14]; 88% in assay [15]; 93% in [16]; 108% in assay [17]. Moreover, the residual activity in assay [18] was 98%; in assay [19] it was 107%.
`O=[N+]([O-])/C=C/c1ccc2c(c1)OCO2`: the residual activity amounted to 105% in assay [3]; 94% in [4]; 97% in assay [5]; 106% in [6]; 96% in assay [7]; 124% in assay [8]. The residual activity stood at 100% in [1]; 110% in assay [2]; 125% in assay [9]; 106% in [10]; 111% in [11]; 111% in [12]. For the same compound, the residual activity in assay [13] came to 113%; in assay [16] it was 106%; in assay [17], 103%; in [18], 67%; in [19] it was 99%.
`COc1ccc2c(c[n+](C)c3c4cc5c(cc4ccc23)OCO5)c1OC`: the residual activity was 98% in assay [8]; 73% in [20]; 98% in assay [1]; 110% in assay [2]; 82% in [9]; 63% in assay [10]. Moreover, the residual activity in assay [11] was determined as 110%; in assay [12], 100%; in assay [15], 87%.
In the case of `CCc1nc(-c2ccc(OC)cc2)[nH]c1-c1ccncc1`, the residual activity in assay [3] came out at 109%; in [4] it was 110%; in assay [5] it was 108%; in assay [6], 110%; in assay [7] it was 101%; in assay [1], 113%. Besides, the residual activity worked out at 108% in assay [2]; 105% in assay [12]; 127% in [13]; 105% in assay [14]; 108% in assay [17]; 108% in assay [18]. Also, the residual activity in assay [19] is 107%.
For `COC(=O)[C@@]1(O)C[C@H]2O[C@]1(C)n1c3ccccc3c3c4c(c5c6ccccc6n2c5c31)C(=O)NC4`, the residual activity in assay [3] was 8%; in [4] it was 46%; in assay [5], 8%; in assay [6] it was -1%; in assay [7], 0%; in assay [8], 7%. Also, the residual activity in assay [20] turned out to be 3%; in [1] it was 101%; in assay [2], 37%; in [9], 11%; in assay [10], 3%; in assay [11], 19%. Moreover, the residual activity in [12] was 0%; in assay [13], 53%; in assay [14], 13%; in assay [15], 67%; in assay [16], 18%; in assay [17], 19%. Besides, the residual activity in assay [18] amounted to 2%; in [19], 18%.
In the case of `O=C1NC(=O)/C(=C\c2ccc3nccnc3c2)S1`, the residual activity in assay [1] stood at 106%; in assay [2], 108%.
In the case of `O=C1Nc2ccc3ncsc3c2/C1=C/c1c[nH]cn1`, the residual activity came to 20% in [3]; 29% in assay [5]; 31% in assay [6]; 6% in [7]; 25% in assay [8]; 5% in [20]. The residual activity in assay [1] was found to be 99%; in [2], 106%; in [10], 30%; in [11] it was 67%; in assay [12], 18%; in [13], 55%. The residual activity was 12% in assay [14]; 67% in [15]; 43% in assay [16]; 69% in assay [17]; 21% in [18]; 15% in assay [19].
`CC(C)[C@H](CO)Nc1nc(Nc2cccc(Cl)c2)c2ncn(C(C)C)c2n1`: the residual activity in assay [7] turned out to be 97%; in assay [10], 84%; in assay [15], 120%; in assay [16], 96%; in assay [17], 102%; in assay [18] it was 101%.
On to `CNc1cc2c(Nc3cccc(Br)c3)ncnc2cn1`, for which the residual activity in assay [1] and in [2] was 98% in each case.
As for `COc1cc(OC)c(/C=C2\C(=O)Nc3ccccc32)c(OC)c1`, the residual activity is 69% in [3]; 100% in assay [8]; 91% in assay [20]; 103% in assay [9]; 80% in assay [10]; 105% in assay [13]. The residual activity was 103% in assay [14], 103% in [15], 101% in [16] and 98% in [17].
As to `COc1ccc(Cl)cc1NC(=O)Nc1cc(C)nc2ccccc12`, the residual activity was 95% in assay [1] and 94% in [2].
Turning to `c1cc(-c2cnn3cc(-c4ccc(OCCN5CCCCC5)cc4)cnc23)ccn1`, the residual activity in assay [3] turned out to be 3%; in assay [4] it was 27%; in [5], 4%; in [7], 84%; in [8], 71%; in [20], 32%. Moreover, the values for the residual activity in [13] and in [14] were 118% and 104%, respectively.
Regarding `CO[C@@H]1[C@H](N(C)C(=O)c2ccccc2)C[C@H]2O[C@]1(C)n1c3ccccc3c3c4c(c5c6ccccc6n2c5c31)C(=O)NC4`, the residual activity was found to be 97% in assay [1] and 99% in assay [2].
Take `CC[n+]1c(/C=C/N(C)c2ccccc2)n(-c2ccccc2)c2ccc(-c3nc4ccccc4s3)cc21`: the residual activity in assay [1] came to 99%; in assay [2] it was 107%.
As for `O=C1Nc2cc(Br)ccc2/C1=C1/Nc2ccccc2/C1=N\O`, the residual activity came to 114% in assay [1] and 107% in [2].
Consider `COc1ccc(CNC(=O)Nc2ncc([N+](=O)[O-])s2)cc1`, for which the residual activity in [1] came to 116%; in assay [2], 106%.

For the origin of these results see ChEMBL document CHEMBL2218924, “A broad activity screen in support of a chemogenomic map for kinase signalling research and drug discovery” (Biochem J, 2013).
